From article PMC7862700, “An all-to-all approach to the identification of sequence-specific readers for epigenetic DNA modifications on cytosine” come the findings set out here.

Assay in all cases: DAPPL (digital affinity profiling via proximity ligation, sequencing); 10 mM Tris-HCl pH 7.5, 50 mM NaCl, 1 mM DTT, 4% glycerol, room temperature, 30 min; GST-TFs on glutathione beads, 16-mer random dsDNA library, 0.1% formaldehyde crosslink after washing; high values mean tight binding
What all share (conditions): protein: recombinant; tags: N-terminal GST; dsDNA, one strand shown

One assay concerns the target T1, FLI1 (Homo sapiens, UniProt Q01543 1-452).
T1 sequence: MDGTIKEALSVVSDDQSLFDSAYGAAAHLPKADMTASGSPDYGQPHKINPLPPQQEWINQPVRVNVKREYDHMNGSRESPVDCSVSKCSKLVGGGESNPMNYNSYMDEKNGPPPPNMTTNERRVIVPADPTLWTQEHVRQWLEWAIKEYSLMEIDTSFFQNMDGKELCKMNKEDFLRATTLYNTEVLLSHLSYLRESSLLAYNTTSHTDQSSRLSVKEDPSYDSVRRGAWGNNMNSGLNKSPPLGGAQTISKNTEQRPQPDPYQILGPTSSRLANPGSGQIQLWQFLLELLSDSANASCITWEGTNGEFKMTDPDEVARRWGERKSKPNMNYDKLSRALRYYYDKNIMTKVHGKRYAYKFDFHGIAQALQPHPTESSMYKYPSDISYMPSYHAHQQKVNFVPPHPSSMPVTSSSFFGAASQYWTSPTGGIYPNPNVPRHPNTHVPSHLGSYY
The method, boiled down: (§1)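 After expression in yeast as GST fusions, human transcription factors were bound to glutathione beads, DNA-barcoded and mixed with a tag-only sample. The pools were incubated with 200 nmole of a 16-mer random double-stranded DNA library in Tris/NaCl/DTT/glycerol buffer (30 min, room temperature), washed and crosslinked with 0.1% formaldehyde. Proximity ligation with BsaI/T4 ligase ran for 1 h at 37 °C, before PCR amplification and sequencing on an Illumina NextSeq500. Binding signal is a hexamer's read frequency for a factor divided by its frequency for the tag-only sample.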

For the next assay, the target named is T2, ELK1 (Homo sapiens, UniProt P19419 1-428).
T2 sequence: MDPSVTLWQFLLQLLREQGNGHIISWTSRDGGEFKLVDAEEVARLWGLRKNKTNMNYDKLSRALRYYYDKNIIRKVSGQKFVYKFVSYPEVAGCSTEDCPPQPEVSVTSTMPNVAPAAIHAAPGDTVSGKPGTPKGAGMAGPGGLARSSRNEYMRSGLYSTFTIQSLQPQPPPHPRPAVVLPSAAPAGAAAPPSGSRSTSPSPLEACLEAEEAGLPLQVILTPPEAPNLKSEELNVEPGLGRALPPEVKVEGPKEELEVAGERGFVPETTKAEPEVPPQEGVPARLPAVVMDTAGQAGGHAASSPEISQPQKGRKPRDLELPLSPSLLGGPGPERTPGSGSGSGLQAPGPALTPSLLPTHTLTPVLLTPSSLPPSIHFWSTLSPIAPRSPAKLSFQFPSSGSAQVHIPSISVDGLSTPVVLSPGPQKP
In outline: as §1

For a further assay, the target named is T3, GABPA (Homo sapiens, UniProt Q06546 1-454).
T3 sequence: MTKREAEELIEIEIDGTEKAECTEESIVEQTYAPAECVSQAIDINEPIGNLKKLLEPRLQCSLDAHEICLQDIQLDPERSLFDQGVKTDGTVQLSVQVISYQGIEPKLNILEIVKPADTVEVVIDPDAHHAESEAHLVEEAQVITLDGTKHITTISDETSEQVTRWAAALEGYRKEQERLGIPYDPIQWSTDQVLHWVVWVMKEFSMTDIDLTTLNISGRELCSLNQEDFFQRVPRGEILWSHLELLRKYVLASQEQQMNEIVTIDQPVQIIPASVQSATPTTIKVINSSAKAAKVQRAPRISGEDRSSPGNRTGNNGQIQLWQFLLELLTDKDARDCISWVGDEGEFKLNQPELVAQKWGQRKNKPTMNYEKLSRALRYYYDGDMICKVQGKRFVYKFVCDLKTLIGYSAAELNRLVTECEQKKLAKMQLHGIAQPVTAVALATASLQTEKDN
In outline: as §1

Another assay has as its target T4, ERG (Homo sapiens, UniProt P11308 1-479).
T4 sequence: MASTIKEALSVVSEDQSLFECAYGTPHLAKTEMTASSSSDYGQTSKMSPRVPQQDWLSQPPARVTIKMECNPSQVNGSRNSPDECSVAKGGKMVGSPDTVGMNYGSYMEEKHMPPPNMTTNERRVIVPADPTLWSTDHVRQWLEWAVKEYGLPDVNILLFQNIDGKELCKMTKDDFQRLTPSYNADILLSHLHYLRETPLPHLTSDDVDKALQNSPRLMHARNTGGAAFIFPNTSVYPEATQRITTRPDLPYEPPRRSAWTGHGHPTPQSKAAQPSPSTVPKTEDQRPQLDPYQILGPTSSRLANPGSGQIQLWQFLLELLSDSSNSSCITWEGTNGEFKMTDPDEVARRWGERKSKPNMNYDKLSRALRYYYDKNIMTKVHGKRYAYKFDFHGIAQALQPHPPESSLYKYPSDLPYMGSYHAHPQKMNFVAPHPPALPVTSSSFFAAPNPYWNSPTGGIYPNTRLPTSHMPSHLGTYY
The method, boiled down: as §1

Another assay addresses ELF1 (Homo sapiens, UniProt P32519 1-619). The method, boiled down: as §1
In the next assay the target is T5, EHF (Homo sapiens, UniProt Q9NZC4 1-300).
T5 sequence: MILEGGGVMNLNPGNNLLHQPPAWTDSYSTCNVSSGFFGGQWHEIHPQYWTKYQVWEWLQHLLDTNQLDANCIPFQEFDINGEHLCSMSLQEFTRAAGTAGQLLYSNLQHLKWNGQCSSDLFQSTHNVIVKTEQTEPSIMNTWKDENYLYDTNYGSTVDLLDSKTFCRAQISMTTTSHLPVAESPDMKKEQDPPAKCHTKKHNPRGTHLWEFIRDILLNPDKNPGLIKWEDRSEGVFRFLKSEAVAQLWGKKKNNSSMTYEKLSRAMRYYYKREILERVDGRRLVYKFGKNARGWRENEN
In outline:
as §1

The next assay addresses SPI1 (Homo sapiens, UniProt P17947 1-270). In outline: as §1
In the next assay the target is SPIB (Homo sapiens, UniProt Q01892 1-262). The method, boiled down:
as §1

The target in a further assay is T6, ELK3 (Homo sapiens, UniProt P41970 1-407).
T6 sequence: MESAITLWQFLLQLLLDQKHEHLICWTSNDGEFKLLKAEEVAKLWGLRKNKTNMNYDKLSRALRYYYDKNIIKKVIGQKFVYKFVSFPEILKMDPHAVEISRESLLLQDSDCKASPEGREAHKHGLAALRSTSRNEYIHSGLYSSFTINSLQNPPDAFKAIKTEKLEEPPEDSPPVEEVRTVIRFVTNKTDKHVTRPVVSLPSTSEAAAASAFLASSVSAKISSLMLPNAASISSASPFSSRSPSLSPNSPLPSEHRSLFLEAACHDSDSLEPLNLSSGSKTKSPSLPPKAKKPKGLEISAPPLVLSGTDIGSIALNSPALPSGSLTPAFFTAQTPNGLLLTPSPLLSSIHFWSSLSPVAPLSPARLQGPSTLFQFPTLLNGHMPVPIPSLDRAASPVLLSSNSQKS
The method, boiled down:
as §1

For the next assay, the target named is T7, FEV (Homo sapiens, UniProt Q99581 1-238).
T7 sequence: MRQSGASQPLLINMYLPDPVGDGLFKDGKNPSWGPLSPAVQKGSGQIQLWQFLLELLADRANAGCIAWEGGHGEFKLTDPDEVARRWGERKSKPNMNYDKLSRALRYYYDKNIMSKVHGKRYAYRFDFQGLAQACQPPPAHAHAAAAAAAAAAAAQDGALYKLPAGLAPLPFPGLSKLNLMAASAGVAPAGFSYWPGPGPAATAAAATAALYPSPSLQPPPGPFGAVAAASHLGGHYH
The method, boiled down: as §1

A further assay deals with ETV5 (Homo sapiens, UniProt P41161 1-510). In outline: as §1
The target of the next assay is T8, SPIC (Homo sapiens, UniProt Q8N5J4 1-248).
T8 sequence: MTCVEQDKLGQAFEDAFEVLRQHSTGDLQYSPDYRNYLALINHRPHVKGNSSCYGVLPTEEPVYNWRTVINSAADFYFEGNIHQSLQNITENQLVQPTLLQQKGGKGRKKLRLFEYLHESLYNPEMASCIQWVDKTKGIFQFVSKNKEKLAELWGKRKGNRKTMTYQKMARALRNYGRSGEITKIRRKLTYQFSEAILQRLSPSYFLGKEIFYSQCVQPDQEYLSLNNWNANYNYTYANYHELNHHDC
The method, boiled down:
as §1

The target in another assay is ELF4 (Homo sapiens, UniProt Q99607 1-663). In outline: as §1
For a further assay, the target named is ETV1 (Homo sapiens, UniProt P50549 1-477). The method, boiled down:
as §1

The target of a further assay is T9, ERF (Homo sapiens, UniProt P50548 1-548).
T9 sequence: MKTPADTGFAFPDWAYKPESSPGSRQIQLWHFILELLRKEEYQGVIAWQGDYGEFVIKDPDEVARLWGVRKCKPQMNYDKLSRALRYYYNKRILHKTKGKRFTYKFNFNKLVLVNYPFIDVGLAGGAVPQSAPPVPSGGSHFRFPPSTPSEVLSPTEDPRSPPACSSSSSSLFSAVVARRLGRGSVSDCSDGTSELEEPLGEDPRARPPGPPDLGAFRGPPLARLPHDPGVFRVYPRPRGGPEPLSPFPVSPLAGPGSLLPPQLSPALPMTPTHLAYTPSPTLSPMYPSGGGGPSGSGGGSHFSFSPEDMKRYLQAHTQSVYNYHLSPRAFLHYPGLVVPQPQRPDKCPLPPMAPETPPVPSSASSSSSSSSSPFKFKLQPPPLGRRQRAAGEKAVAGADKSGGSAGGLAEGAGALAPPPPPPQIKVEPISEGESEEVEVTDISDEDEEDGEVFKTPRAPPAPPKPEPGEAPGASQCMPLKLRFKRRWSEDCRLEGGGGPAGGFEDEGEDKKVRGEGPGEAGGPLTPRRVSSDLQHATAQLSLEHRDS
The method, boiled down:
as §1

For another assay, the target named is T10, ETV3L (Homo sapiens, UniProt Q6ZN32 1-361).
T10 sequence: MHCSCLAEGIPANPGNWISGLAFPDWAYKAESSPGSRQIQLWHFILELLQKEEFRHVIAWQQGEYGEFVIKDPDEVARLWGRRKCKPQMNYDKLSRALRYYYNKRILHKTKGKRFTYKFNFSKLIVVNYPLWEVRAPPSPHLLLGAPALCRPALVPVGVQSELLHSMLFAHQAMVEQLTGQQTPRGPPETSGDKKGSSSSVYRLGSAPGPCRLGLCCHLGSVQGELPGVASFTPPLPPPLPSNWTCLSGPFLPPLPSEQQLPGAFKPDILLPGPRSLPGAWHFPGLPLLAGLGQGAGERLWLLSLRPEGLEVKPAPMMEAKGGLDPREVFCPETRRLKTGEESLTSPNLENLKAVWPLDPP
In outline: as §1

A further assay has as its target T11, ETS2 (Homo sapiens, UniProt P15036 1-469).
T11 sequence: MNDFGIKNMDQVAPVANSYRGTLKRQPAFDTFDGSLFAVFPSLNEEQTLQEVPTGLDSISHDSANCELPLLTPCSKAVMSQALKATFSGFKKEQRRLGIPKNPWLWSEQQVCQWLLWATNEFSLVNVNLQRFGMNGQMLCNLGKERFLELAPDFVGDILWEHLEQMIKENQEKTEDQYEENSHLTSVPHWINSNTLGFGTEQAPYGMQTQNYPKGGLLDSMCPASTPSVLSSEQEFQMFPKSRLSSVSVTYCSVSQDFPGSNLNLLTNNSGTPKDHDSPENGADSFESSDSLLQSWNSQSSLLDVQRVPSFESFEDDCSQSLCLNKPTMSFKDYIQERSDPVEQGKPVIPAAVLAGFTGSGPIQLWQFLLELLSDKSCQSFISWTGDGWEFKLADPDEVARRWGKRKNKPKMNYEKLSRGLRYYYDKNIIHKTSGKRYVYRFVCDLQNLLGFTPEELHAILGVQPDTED
In outline: as §1

The target in a further assay is T12, ELF5 (Homo sapiens, UniProt Q9UKW6-2 1-255).
T12 sequence: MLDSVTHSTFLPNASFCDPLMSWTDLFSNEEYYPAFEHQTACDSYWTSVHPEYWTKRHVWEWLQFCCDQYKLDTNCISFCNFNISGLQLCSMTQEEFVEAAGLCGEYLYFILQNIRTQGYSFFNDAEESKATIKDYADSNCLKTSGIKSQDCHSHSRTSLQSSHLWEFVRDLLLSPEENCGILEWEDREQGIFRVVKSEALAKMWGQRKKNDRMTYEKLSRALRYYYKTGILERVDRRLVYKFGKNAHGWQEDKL
The method, boiled down:
as §1

In a further assay the target is T13, ETV3 (Homo sapiens, UniProt P41162-2 1-143).
T13 sequence: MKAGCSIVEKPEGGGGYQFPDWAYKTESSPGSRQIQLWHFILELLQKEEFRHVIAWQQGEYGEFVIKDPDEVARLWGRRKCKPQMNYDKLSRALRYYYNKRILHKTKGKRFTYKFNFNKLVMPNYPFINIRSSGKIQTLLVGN
In outline:
as §1

Another assay concerns the target ETV6 (Homo sapiens, UniProt P41212 1-452). In outline:
as §1

Sequence of SPIB (Q01892 whole entry): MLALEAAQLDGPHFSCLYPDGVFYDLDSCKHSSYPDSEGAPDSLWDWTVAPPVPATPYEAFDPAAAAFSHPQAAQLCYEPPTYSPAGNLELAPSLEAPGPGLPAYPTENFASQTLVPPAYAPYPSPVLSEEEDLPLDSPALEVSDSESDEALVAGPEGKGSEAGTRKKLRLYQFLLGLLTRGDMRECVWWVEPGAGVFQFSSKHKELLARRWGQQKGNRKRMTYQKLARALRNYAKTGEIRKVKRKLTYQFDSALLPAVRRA
Sequence of ETV1 (P50549 whole entry): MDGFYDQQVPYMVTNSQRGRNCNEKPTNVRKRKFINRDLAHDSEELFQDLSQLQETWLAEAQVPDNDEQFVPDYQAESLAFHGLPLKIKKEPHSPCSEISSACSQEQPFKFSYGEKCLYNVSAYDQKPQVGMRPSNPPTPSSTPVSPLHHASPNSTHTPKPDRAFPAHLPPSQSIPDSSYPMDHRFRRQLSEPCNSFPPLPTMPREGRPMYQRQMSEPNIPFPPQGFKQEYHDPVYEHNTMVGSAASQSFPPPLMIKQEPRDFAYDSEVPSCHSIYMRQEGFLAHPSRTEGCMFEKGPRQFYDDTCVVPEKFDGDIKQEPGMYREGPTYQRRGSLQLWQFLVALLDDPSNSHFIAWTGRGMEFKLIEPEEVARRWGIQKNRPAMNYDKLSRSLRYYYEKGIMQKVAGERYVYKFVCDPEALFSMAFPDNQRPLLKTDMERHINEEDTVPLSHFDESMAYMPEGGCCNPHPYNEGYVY
Sequence of ETV5 (P41161 whole entry): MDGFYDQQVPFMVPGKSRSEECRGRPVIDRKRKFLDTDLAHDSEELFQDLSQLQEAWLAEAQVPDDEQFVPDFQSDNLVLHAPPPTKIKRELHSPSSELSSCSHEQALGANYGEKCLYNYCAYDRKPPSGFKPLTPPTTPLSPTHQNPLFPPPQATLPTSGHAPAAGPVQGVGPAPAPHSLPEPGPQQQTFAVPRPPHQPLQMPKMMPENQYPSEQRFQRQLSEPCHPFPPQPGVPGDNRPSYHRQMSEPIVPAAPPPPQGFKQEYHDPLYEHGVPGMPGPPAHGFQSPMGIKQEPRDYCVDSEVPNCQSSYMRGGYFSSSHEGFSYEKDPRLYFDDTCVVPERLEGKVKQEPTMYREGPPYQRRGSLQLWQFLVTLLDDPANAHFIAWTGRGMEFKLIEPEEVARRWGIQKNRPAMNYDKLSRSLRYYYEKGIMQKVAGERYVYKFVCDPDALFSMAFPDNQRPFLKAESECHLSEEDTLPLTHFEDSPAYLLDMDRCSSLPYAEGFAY
Sequence of ELF4 (Q99607 whole entry): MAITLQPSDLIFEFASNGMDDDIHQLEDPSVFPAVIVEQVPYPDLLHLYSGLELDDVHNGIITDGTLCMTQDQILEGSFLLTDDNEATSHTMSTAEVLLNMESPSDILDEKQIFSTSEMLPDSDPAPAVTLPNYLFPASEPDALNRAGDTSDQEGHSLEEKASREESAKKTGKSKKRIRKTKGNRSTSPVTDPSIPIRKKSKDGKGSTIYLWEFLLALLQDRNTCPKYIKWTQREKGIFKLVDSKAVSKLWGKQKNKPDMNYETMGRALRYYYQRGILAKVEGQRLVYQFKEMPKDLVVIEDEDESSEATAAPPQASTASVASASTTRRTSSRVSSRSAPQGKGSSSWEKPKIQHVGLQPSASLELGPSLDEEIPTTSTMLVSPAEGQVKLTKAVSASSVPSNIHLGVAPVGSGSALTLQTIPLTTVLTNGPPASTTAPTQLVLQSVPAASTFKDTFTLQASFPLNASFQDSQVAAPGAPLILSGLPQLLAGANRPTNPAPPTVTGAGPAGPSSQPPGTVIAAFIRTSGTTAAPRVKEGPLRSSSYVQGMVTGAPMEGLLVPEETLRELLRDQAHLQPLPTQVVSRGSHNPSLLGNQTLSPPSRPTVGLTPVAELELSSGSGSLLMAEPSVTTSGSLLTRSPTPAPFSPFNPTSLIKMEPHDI
Sequence of ELF1 (P32519 whole entry): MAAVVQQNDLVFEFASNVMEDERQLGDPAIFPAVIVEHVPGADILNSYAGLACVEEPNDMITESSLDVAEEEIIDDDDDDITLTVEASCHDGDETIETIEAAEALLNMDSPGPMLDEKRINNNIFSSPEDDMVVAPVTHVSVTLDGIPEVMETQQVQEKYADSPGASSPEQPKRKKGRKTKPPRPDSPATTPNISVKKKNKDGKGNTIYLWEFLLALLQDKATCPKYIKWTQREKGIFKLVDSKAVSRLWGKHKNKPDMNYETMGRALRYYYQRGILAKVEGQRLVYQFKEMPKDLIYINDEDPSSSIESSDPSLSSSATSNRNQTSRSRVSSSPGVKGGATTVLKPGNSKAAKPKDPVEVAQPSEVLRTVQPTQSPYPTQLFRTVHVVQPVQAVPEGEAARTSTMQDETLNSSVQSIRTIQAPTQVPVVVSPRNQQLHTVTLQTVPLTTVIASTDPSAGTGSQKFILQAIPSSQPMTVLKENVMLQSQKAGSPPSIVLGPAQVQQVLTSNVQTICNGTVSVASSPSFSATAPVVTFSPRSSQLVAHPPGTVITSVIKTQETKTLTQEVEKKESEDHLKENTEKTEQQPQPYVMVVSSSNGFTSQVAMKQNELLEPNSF
Sequence of ETV6 (P41212 whole entry): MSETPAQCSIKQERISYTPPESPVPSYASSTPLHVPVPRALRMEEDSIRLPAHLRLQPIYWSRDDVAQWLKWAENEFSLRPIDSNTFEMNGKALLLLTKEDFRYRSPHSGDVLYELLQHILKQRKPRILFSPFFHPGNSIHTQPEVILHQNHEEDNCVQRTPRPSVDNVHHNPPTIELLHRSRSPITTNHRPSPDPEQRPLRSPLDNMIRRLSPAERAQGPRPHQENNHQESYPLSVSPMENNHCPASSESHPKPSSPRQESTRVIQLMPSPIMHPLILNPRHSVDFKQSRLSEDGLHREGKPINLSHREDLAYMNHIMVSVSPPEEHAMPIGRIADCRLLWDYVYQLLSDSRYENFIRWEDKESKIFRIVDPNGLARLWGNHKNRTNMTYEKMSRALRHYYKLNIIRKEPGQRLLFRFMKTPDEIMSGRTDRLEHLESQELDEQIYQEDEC

Take CGTCGC: the binding signal is 1.31 fold enrichment (6-mer frequency, TF over GST control) with FLI1; 1.2 fold enrichment (6-mer frequency, TF over GST control) with ELK1; 1.24 fold enrichment (6-mer frequency, TF over GST control) with GABPA; 1.19 fold enrichment (6-mer frequency, TF over GST control) with ERG; 1.21 fold enrichment (6-mer frequency, TF over GST control) with ELF1; 1.14 fold enrichment (6-mer frequency, TF over GST control) with EHF. In addition, the binding signal is 1.21 fold enrichment (6-mer frequency, TF over GST control) with SPI1; 1.25 fold enrichment (6-mer frequency, TF over GST control) with SPIB; 1.09 fold enrichment (6-mer frequency, TF over GST control) with ELK3; 1.14 fold enrichment (6-mer frequency, TF over GST control) with FEV; 1.12 fold enrichment (6-mer frequency, TF over GST control) in the assay with ETV5; 1.07 fold enrichment (6-mer frequency, TF over GST control) with SPIC. Moreover, the binding signal was 1.06 fold enrichment (6-mer frequency, TF over GST control) with ELF4; 1.3 fold enrichment (6-mer frequency, TF over GST control) with ETV1; 1.3 fold enrichment (6-mer frequency, TF over GST control) with ERF; 1.13 fold enrichment (6-mer frequency, TF over GST control) in the assay with ETV3L; 1.14 fold enrichment (6-mer frequency, TF over GST control) with ETS2; 1.19 fold enrichment (6-mer frequency, TF over GST control) with ELF5. For the same sequence, the binding signal in the assay with ETV3 was 1.2 fold enrichment (6-mer frequency, TF over GST control); with ETV6 it was 1.2 fold enrichment (6-mer frequency, TF over GST control).
